Measured values taken from PubChem BioAssay AID1159580 (chemical genetic matrix, 2015).
Where “and” joins values, the source holds several entries; their conditions need not be identical. Equal values may be shown once. Among all 5,500 compounds or so, about 2,000 (36%) were called active. Not shown: some 18% with an inconclusive outcome. Rule as the data show it: active = normalized growth mostly below about 0.91 (no sharp cut-off); inconclusive = no clear call, values can overlap the other calls; inactive = mostly above about 0.92. The list shows a part of the results.

Assay: chemical genetic growth profiling, strain panel (AID 1159580);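 also: tested at 20 µM; growth read once vehicle control cultures reached saturation at 30 °C; 1 = growth at the plate median or of vehicle wells; lower values mean less growth of the strain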
Conditions: S. cerevisiae deletion strains, growth OD

Measured: normalized growth

CCCNC(C)C(=O)Nc1ccccc1C (stereo not given)
inactive: locus YAL013W, strain DEP1, hits give low values 1.01 | locus YAL021C, strain ccr4, hits give low values 1.01 | locus YAL026C, strain drs2, hits give low values 1.01 | locus YAL030W, strain snc1, hits give low values 0.995 | locus YAL040C, strain CLN3, hits give low values 1.07 | locus YBL061C, strain skt5, hits give low values 1.01 | locus YBR009C, strain hhf1, hits give low values 1.01 | locus YBR021W, strain FUR4, hits give low values 1.01 | locus YBR023C, strain chs3, hits give low values 1 | locus YBR171W, strain sec66, hits give low values 1.01 | locus YBR229C, strain ROT2, hits give low values 1.01 | locus YBR231C, strain swc5, hits give low values 1.01 | locus YBR279W, strain paf1, hits give low values 1.01 | locus YCL011C, strain gbp2, hits give low values 0.999 | locus YCL016C, strain dcc1, hits give low values 1.01 | locus YCL029C, strain bik1, hits give low values 1 | locus YCL061C, strain MRC1 (second series), hits give low values 1.01 | locus YCL061C, strain MRC1, hits give low values 0.997 | locus YCL069W, strain vba3, hits give low values 1.01 | locus YCR088W, strain abp1, hits give low values 1.01 | locus YDL005C, strain med2, hits give low values 1 | locus YDL035C, strain GPR1, hits give low values 1.01 | locus YDL040C, strain nat1, hits give low values 1.01 | locus YDL074C, strain BRE1, hits give low values 1.02 | locus YDL101C, strain DUN1, hits give low values 1.02 | locus YDL134C, strain PPH21, hits give low values 1.01 | locus YDL185W, strain tfp1, hits give low values 0.997 | locus YDL192W, strain arf1, hits give low values 0.996 | locus YDR001C, strain nth1, hits give low values 1 | locus YDR069C, strain doa4, hits give low values 1.02 | locus YDR101C, strain arx1, hits give low values 1 | locus YDR137W, strain rgp1, hits give low values 1.03 | locus YDR150W, strain NUM1, hits give low values 1.01 | locus YDR159W, strain sac3, hits give low values 1 | locus YDR162C, strain NBP2, hits give low values 1.01 | locus YDR195W, strain ref2 1.01 | locus YDR297W, strain sur2, hits give low values 1 | locus YDR318W, strain mcm21, hits give low values 0.998 | locus YDR334W, strain swr1, hits give low values 0.998 | locus YDR335W, strain msn5, hits give low values 1.01 | locus YDR363W, strain ESC2, hits give low values 1.05 | locus YDR388W, hits give low values 0.99 | locus YDR392W, strain spt3, hits give low values 1.01 | locus YDR502C, strain sam2, hits give low values 0.991 | locus YEL003W, strain gim4, hits give low values 0.998 | locus YEL037C, strain rad23, hits give low values 0.994 | locus YEL061C, strain CIN8 (second series), hits give low values 1.01 | locus YEL061C, strain CIN8, hits give low values 1.01 | locus YER002W, strain NOP16, hits give low values 0.995 | locus YER015W, strain faa2, hits give low values 0.984 | locus YER016W, strain bim1, hits give low values 0.999 | locus YER110C, hits give low values 0.991 | locus YER111C, strain swi4, hits give low values 1 | locus YER155C, strain BEM2 (second series), hits give low values 1.01 | locus YER155C, strain BEM2, hits give low values 1.01 | locus YER167W, strain BCK2, hits give low values 1 | locus YFR010W, strain ubp6, hits give low values 0.992 | locus YGL078C, strain dbp3, hits give low values 0.987 | locus YGL086W, strain mad1, hits give low values 0.993 | locus YGL167C, strain pmr1, hits give low values 1.01 | locus YGL173C, strain kem1, hits give low values 1 | locus YGL227W, strain vid30, hits give low values 1 | locus YGL240W, strain doc1, hits give low values 1.01 | locus YGL248W, strain PDE1, hits give low values 1.02 | locus YGL253W, strain hxk2, hits give low values 1.01 | locus YGR078C, strain PAC10, hits give low values 1 | locus YGR135W, strain pre9, hits give low values 0.957 | locus YGR229C, strain SMI1, hits give low values 0.99 and 1.01 | locus YGR252W, strain gcn5, hits give low values 0.911 | locus YHR013C, strain ard1, hits give low values 1.01 | locus YHR027C, strain rpn1, hits give low values 1.01 | locus YHR030C, strain SLT2, hits give low values 1.01 and 1.04 | locus YHR079C, strain IRE1 (second series), hits give low values 1.01 | locus YHR079C, strain IRE1, hits give low values 1.06 | locus YHR094C, strain hxt1, hits give low values 0.982 | locus YHR129C, strain ARP1, hits give low values 1.01 | locus YHR142W, strain chs7, hits give low values 1 | locus YHR200W, strain rpn10, hits give low values 0.999 | locus YIL066C, strain RNR3, hits give low values 1.02 | locus YIL073C, strain SPO22, hits give low values 0.989 | locus YIL125W, strain kgd1, hits give low values 0.981 | locus YIR030C, strain dcg1, hits give low values 0.994 | locus YJL092W, strain hpr5, hits give low values 1 | locus YJL095W, strain BCK1 (second series), hits give low values 1.01 | locus YJL095W, strain BCK1, hits give low values 1.02 and 1.05 | locus YJL115W, strain asf1, hits give low values 1.01 | locus YJL129C, strain trk1, hits give low values 1.01 | locus YJL134W, strain LCB3, hits give low values 1.01 | locus YJL154C, strain vps35, hits give low values 1 | locus YJL164C, strain tpk1, hits give low values 0.958 | locus YJL166W, strain qcr8, hits give low values 0.999 | locus YJL168C, strain set2, hits give low values 0.991 | locus YJL187C, strain SWE1 (second series), hits give low values 1.02 | locus YJL187C, strain SWE1, hits give low values 0.999 | locus YJR043C, strain POL32, hits give low values 1
